Columns and labels:
Settings in all cases: concentration: 1 μM, replicates: in singlicate; n = 1
[1] = tested on: T1, MLK1
T1 construct: gene MAP3K9

[2] = tested on: MLK2
[3] = tested on: MLK3
[4] = tested on: MRCKA
[5] = tested on: T2, MRCKB
T2 construct: gene CDC42BPB

[6] = tested on: MST1R
[7] = tested on: T3, MST1
T3 construct: gene STK4

[8] = tested on: T4, MST2
T4 construct: gene STK3

[9] = tested on: T5, MST3
T5 construct: gene STK24

[10] = tested on: MST4
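Further: KINOMEscan kinase panel screen.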

| Compound | %Inh [1] [%] | %Inh [2] [%] | %Inh [3] [%] | %Inh [4] [%] | %Inh [5] [%] | %Inh [6] [%] | %Inh [7] [%] | %Inh [8] [%] | %Inh [9] [%] | %Inh [10] [%] |
| --- | --- | --- | --- | --- | --- | --- | --- | --- | --- | --- |
| c1ccc(Oc2ccc(Nc3ccnc4cc(-c5ccc(CNCCN6CCOCC6)o5)ccc34)cc2)nc1 [GW567145] | 0 | 0 | 0 | 0 | 0 | 16 | 0 | 0 | 11 | 0 |
| O=C(O)C(F)(F)F.O=C(O)C(F)(F)F.O=c1[nH]ccc2nc(N[C@@H]3CCCNC3)nc(Nc3ccc(S(=O)(=O)N4CCOCC4)cc3)c12 [GSK2177277] | 96.4 | 83 | 98.4 | 35 | 80 | 57 | 99.3 | 41 | 97.5 | 98.9 |
| Cc1occc1-c1ncc(OC[C@@H](N)Cc2c[nH]c3ccccc23)cc1-c1ccc2[nH]nc(C)c2c1.O=C(O)C(F)(F)F [GSK682037] | 12 | 0 | 28 | 38 | 72 | 41 | 71 | 90 | 55 | 85 |
| COc1ccc(-c2coc3ccc(-c4nnc(SCc5ccc(OC)c(C(F)(F)F)c5)o4)cc23)cc1 | 14 | 0 | 0 | 0 | 0 | 0 | 32 | 11 | 17 | 0 |
| COc1ccc(Nc2nccc(NCCNC(=O)c3cc4ccccc4s3)n2)cc1 [GSK1379896] | 0 | 0 | 14 | 21 | 6 | 40 | 0 | 24 | 0 | 0 |
| C[C@@H]1CC[C@@H](C(=O)Nc2ccccc2)CN1c1cc(-c2ccc3c(N)n[nH]c3c2)nc(N)n1 [GSK2286062] | 7 | 0 | 13 | 0 | 0 | 26 | 0 | 0 | 11 | 0 |
| CN(c1ccc(NC(=O)Nc2cc(C(F)(F)F)ccc2F)cc1)c1ccnc(Nc2ccc(S(N)(=O)=O)cc2)n1 [GW809893] | 75 | 34 | 66 | 0 | 0 | 99.7 | 80 | 2 | 29 | 28 |
| CN(C)Cc1ccc(-c2ccc3c(Nc4ccc(Oc5ccccn5)cc4)ccnc3c2)o1 [GW567148] | 0 | 0 | 1 | 0 | 0 | 41 | 14 | 0 | 0 | 0 |
| COc1cc(Nc2nccc(N3CCC(NC(=O)Nc4cccc(C(C)=O)c4)C3)n2)cc(OC)c1OC (stereo not shown) [GSK1379753] | 48 | 0 | 45 | 18 | 0 | 36 | 89 | 31 | 2 | 0 |
| Nc1ncc(-c2ccc3nccc(-c4ccncc4)c3c2)cc1S(=O)(=O)N1CCOCC1 [GSK1627798] | 6 | 0 | 0 | 0 | 0 | 11 | 7 | 0 | 4 | 0 |
| O=C(Nc1cccc(Oc2ccc3nc(NC(=O)C4CC4)cn3n2)c1)c1ccccc1C(F)(F)F | 6 | 4 | 0 | 24 | 0 | 23 | 10 | 18 | 0 | 0 |
| Cc1ccc(F)c(C(=O)Nc2cccc(-c3nn4ccccc4c3-c3ccnc(Nc4cccc(F)c4)n3)c2)c1F [GSK361061] | 14 | 42 | 31 | 22 | 24 | 34 | 34 | 0 | 2 | 15 |
| Cc1ccc(C(=O)Nc2ccc(Nc3ccnc4cc(-c5nccs5)ccc34)cc2O)cc1.Cl [GW494702] | 0 | 0 | 0 | 1 | 0 | 34 | 0 | 5 | 3 | 0 |
| COCCOCCOc1cc2ncc3c4ccc(C#N)cc4[nH]c3c2cc1OC | 22 | 0 | 53 | 12 | 24 | 0 | 12 | 76 | 0 | 0 |
| CCCCc1nn2ncccc2c1-c1ccnc(Nc2ccc(N3CCN(C)CC3)cc2)n1 [GW684941] | 0 | 5 | 0 | 19 | 17 | 45 | 0 | 0 | 1 | 0 |
| CC(C)c1nc(-c2cccc(NS(=O)(=O)c3c(F)cccc3F)c2F)c(-c2ccnc(Nc3ccc(N4CCOCC4)nc3)n2)s1 [GSK2008607] | 96.3 | 100 | 92.7 | 0 | 0 | 82 | 55 | 0 | 63 | 39 |
| Cn1cc(-c2[nH]c3cc(NC(=O)[C@H](N)C4CCCCC4)cc4c3c2C=NNC4=O)cn1 | 88 | 69 | 83 | 0 | 0 | 15 | 27 | 99.1 | 55 | 97.5 |
| CSc1cccc2c(-c3ccncn3)c(-c3ccc(F)cc3)nn12 [GW514786] | 14 | 19 | 12 | 25 | 14 | 18 | 5 | 14 | 5 | 6 |
| CCc1ccc(-c2ccc3c(c2)-c2c(cnn2C)S(=O)(=O)N3C)cc1 | 7 | 0 | 0 | 0 | 0 | 31 | 0 | 0 | 0 | 0 |
| CN(C)S(=O)(=O)c1cc(-c2ccc3nccc(-c4cccc(S(N)(=O)=O)c4)c3c2)cnc1N [GSK1669921] | 0 | 22 | 0 | 0 | 0 | 32 | 20 | 2 | 5 | 6 |
| COc1cc(Nc2nccc(-c3c(-c4cccc(NC(=O)c5c(F)cccc5F)c4)nn4ncccc34)n2)cc(OC)c1OC [GSK327238] | 9 | 39 | 50 | 100 | 98.9 | 79 | 96.6 | 92.1 | 64 | 42 |
| NCCCC(NC(=O)c1cc(Br)c(-c2ccnc3[nH]ccc23)s1)c1ccccc1.O=C(O)C(F)(F)F.O=C(O)C(F)(F)F (stereo not shown) [GSK1287544] | 0 | 15 | 0 | 63 | 98.8 | 17 | 0 | 0 | 0 | 11 |

From publication PMC5540273 (PLoS ONE, 2017)
